Compound activity deposited in PubChem BioAssay by National Center for Advancing Translational Sciences (NCATS).
In the library only some 6.6% were active in any assay of this set; here they are far more common.
TGFb SMAD3 inh – inhibitors of TGF-b signaling. HepG2 CAGA-GFP TGF-b/SMAD3 reporter, GFP fluorescence, 18 h; TGF-beta stimulated, 500 pg/mL final. Potency, µM (top dose mostly 46.1 µM), for inactives: at the highest dose activity, negative = inhibition, usual class: inhibitors. 1.2% of 410,000 active. AID 588855; also: % is scaled to controls: 0 for no effect and ±100 for the full control effect; nearly all actives have a fitted effect of over 65% in size
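Using HEPG2 CAGA-GFP reporter cells at 1000 cells/well, we pinned test compounds, stimulated with recombinant TGF-beta (500 pg/mL final) and measured total well GFP after 18 h.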
HT1080 IDH1KD tx – toxicity to HT-1080 IDH1 knockdown cells (counter line); HT-1080 IDH1 knockdown viability, ATP luminescence, 48 h; Potency, µM (series often up to 46.1 µM), inactives show at the top dose activity, negative = toxicity, actives largely listed as cytotoxic; 2% of 360,000 active;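 also: 0% = DMSO wells and -100% = cell-free medium wells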
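Assay cells: HT-1080 with IDH1 knockdown, 750 per well, RPMI/5% FBS. Exposure: 48 h at 37 °C following 2 h pre-incubation. Read: CellTiter-Glo luminescence; fitted concentration-response, curve class assigned.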
HT1080NT lethal – kills 2HG-producing HT-1080-NT fibrosarcoma cells; 1.6% of 360,000 active; HT-1080-NT fibrosarcoma viability, CellTiter-Glo ATP luminescence, 48 h; Potency, µM (highest dose often 46.1 µM), without a hit: at the top dose activity, negative = less viability, usual class: cytotoxic; AID 686970;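 also: NT is the 2HG producing partner of a matched IDH1 knockdown line; 0% = DMSO-treated cells and -100% = media-only wells without cells; nearly all actives have a fitted effect of over 55% in size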
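HT-1080-NT; 750 cells/well; 5% FBS RPMI; 48 h compound, 37 degrees C; CellTiter-Glo luminescence; curve fitting and curve-class assignment.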
HepG2 viability – HepG2 cytotoxicity, counter-screen for TGF-b inhibitors; HepG2 CAGA-GFP viability, ATP luminescence, 18 h; Potency, µM (series often up to 46.1 µM), without a hit: top-dose activity change, negative = cytotoxicity, actives largely listed as cytotoxic; 0.76% of 410,000 active; AID 588856
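HepG2 CAGA-GFP cells (1000/well, DMEM with 1% FBS) received compound, then TGF-beta at 500 pg/mL final, and were incubated 18 hours at 37 degrees C. Viability was read by CellTiter-Glo luminescence. Media-only wells were set as complete cell-killing and DMSO as no toxicity.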
KB-V1 cytotox – kills drug-selected multidrug resistant KB-V1 cells. KB-V1 MDR cells viability, CellTiter-Glo, 72 h. Potency, µM (highest dose often 46.1 µM), most hits filed as cytotoxic. 3.4% of 400,000 active. AID 1347076; also: % is scaled to controls: 0 for no effect and ±100 for the full control effect; nearly all actives have a fitted effect of over 60% in size
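In this primary screen, KB-V1 cells overexpressing P-gp are incubated with library compounds (lowest to highest concentration) for 72 h at 37 degrees C before a luminescent ATP viability read.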
KB-3-1 tox – KB-3-1 parental cell cytotoxicity; Potency, µM (series often up to 46.1 µM), hits mostly cytotoxic; 1.4% of 400,000 active; KB-3-1 viability, CellTiter-Glo ATP luminescence, 72 h; AID 1347075; also: % is scaled to controls: 0 for no effect and ±100 for the full control effect; nearly all actives have a fitted effect of over 60% in size
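Viability of parental KB-3-1 cells, measured by CellTiter-Glo luminescence, followed a 72 h incubation at 37 °C with pinned compounds in phenol-red-free DMEM containing 10% FBS.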
* hit, by the source's call; i = inactive; ? = inconclusive; / = not tested or not shown; [ ] = dose if it differs, or a comment. Calls follow the shape of the dose curve; as a rule, active = well fitted curve in the direction sought with a large enough effect; inconclusive = small, poorly fitted or top-dose-only effect, or another doubt; inactive = no such curve, though single readings can be large; an effect the other way counts as inactive or inconclusive. Potency is read from the fitted curve at half-maximal effect.

SMILES	TGFb SMAD3 inh	HT1080 IDH1KD tx	HT1080NT lethal	HepG2 viability	KB-V1 cytotox	KB-3-1 tox
CCOC(=O)c1ccccc1NC(=O)c1ccccc1N(C)S(C)(=O)=O	6%	6%	0%	-33%	18µM*	i
COc1ccc(/C=C/C(=O)NC(C)(C)C)cc1S(=O)(=O)N1CCOCC1	?	-2%	1%	1%	i	i
CCCCCCc1cc2cc(C(=O)Nc3ccccc3)c(=O)oc2cc1O	?	?	?	-6%	2.3µM*	i
CCn1c2ccccc2c2cc(CN3CCN(Cc4ccc(Cl)cc4)CC3)ccc21	-18%	/	/	-57%	/	/
O=C(Nc1ccccc1-c1nnc(SCc2ccc(Cl)cc2Cl)o1)c1ccccc1	1%	6%	9%	1%	?	i
CCN(CC)CCNC(=O)c1ccc(NC(=O)c2cn(-c3ccc(F)cc3)nc2-c2cccc(OC)c2)cc1	?	21µM*	23µM*	i	i	i
CCN(CC)CCNC(=S)Nc1ccc2nc(N3CCCC3)cc(C)c2c1	4%	?	?	-21%	i	15µM*
Cc1cc(Nc2ccc(C)c(Cl)c2)n2nc(Cc3ccccc3)nc2n1	?	/	/	-19%	i	i
Cc1ccc(Cl)cc1Nc1nn2c(=O)c3ccc(C(=O)NCc4ccc(F)cc4)cc3nc2s1	-12%	/	/	-10%	i	i
CCOc1ccc(NC(=O)CCCn2c(C)c3cnn(-c4ccccc4)c(=O)c3c2C)cc1	-8%	/	/	6%	i	i
O=C(C1CCN(S(=O)(=O)c2ccc(Br)s2)CC1)N1CCN(c2cccc(Cl)c2)CC1	-11%	/	/	-23%	i	i
O=[N+]([O-])c1cc(CN2CCN(c3cccc(C(F)(F)F)c3)CC2)c2cccnc2c1O	-23%	?	?	-7%	?	3.7µM*
CCOC(=O)c1oc2ccc(CNC3CCCCC3)c(Cl)c2c1C	?	-18%[9.24 µM]	11µM*	-52%	i	i
O=C(Cc1n[nH]c(=O)[nH]c1=O)N/N=C/c1c(O)ccc2ccccc12	5%	1%	1%	6%	i	i
COc1cc2c(cc1NC(=O)c1cccc(F)c1)CCCC2	-7%	6%	6%	-12%	23µM*	i
O=C(Cc1ccccc1)NC(c1ccco1)c1cc(Cl)c2cccnc2c1O (stereo not given)	/	/	/	/	i	i
COc1cc(OC)cc(C(=O)N[C@H](C(=O)NC2CCCc3ccccc32)C(C)C)c1 (stereo not given in full)	0%	-4%	0%	5%	?	?
Cc1cccc(Nc2nc(-c3ccccn3)cs2)n1	?	0.35µM*	0.32µM*	-35%	0.52µM*	9.2µM*
Oc1ccc(/C=N/N2CCN(C3c4ccccc4-c4ccccc43)CC2)cc1	13µM*	-8%	-10%	18µM*	i	i
CCOC(=O)c1oc2ccc(CNCCO)c(Cl)c2c1C	1%	-16%	-19%	-30%	?	i
Cc1ccc(Cl)cc1NS(=O)(=O)c1ccc2oc(=O)c3ncn(C)c3c2c1	16µM*	/	/	10µM*	/	/
CCCCC1C(=O)N(c2ccccc2)N(c2ccc(O)cc2)C1=O (stereo not given)	5.6µM*	9%	?	8.9µM*	i	i
COc1cc(C(=O)OCC(=O)N2CCN(S(=O)(=O)c3ccc(C)cc3C)CC2)c([N+](=O)[O-])cc1OC	-22%	-4%	-6%	-4%	9.2µM*	i
COc1cc(Nc2c3ccccc3nc3ccccc23)cc(OC)c1OC	?	?	10µM*	-76%	?	?
O=C(Nc1ccc(-c2nc3ccccc3[nH]2)cc1)c1ccc(Oc2ccccc2)cc1	/	/	/	/	i	i
COc1cccc(N2CCN(C(=O)CN3C(=O)COc4ccc(S(=O)(=O)N5CCC(C)CC5)cc43)CC2)c1	4%	/	/	2%	?	i
Cn1c(=O)c(C(=O)CN2CCCCCC2)c(N)n(Cc2ccccc2)c1=O	6%	0%	-10%	-14%	i	i
